Giardia kill: Small Molecules that selectively kill Giardia lamblia: qHTS; AID 540267, 2011; activity change, % at 7.66 µM, hits read low; Giardia lamblia trophozoite viability; 340,000 compounds, 0.15% hits; in the data active means activity change below about -80%; inconclusive means between about -30% and that limit;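 further: parasites exposed to compound for two days anaerobically before the ATP read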
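Viability, read as ATP luminescence: trophozoites at 100 cells/well, compound added, 48 hrs anaerobic at 37 deg C, then 15-30 min room-temperature development before reading.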
Nrf2 block: Nrf2 qHTS screen for inhibitors. Potency, µM (titrated, usually from 46 µM), actives largely listed as inhibitors. 360,000 compounds, 2.1% hits. A549 ARE-Fluc reporter, luciferase luminescence, 18-24 h; further: nearly all actives have a fitted effect of over 60% in size
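A549 ARE_Fluc cells (5000/well, 5% FBS OPTI-MEM) pre-incubated 2 h, then treated with compounds 18-24 h at 37C/5% CO2 in concentration-response. CellTiter-Fluor viability read first; BugLite luciferase luminescence after 15 min at room temperature gives Nrf2 activity.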
A549 tox: Nrf2 qHTS screen for inhibitors: counterscreen for cytotoxicity; A549 ARE-Fluc cells, CellTiter-Fluor viability, 18-24 h; 390,000 compounds, 0.16% hits; Potency, µM (highest dose often 46 µM), most hits filed as inhibitors
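Cytotoxicity counterscreen: CellTiter-Fluor fluorescence was measured in A549 ARE_Fluc cells after 18-24 h of compound exposure in a concentration series. The subsequent BugLite luminescent read reports ARE-luciferase activity.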
Apoferritin bind: qHTS Assay for Identification of Novel General Anesthetics; apoferritin/1-aminoanthracene competitive binding, fluorescence; Ferritin light chain (Equus caballus), P02791; Potency, µM (top dose mostly 77.5 µM), most hits filed as inhibitors; 350,000 compounds, 0.074% hits; further: nearly all actives have a fitted effect of over 20% in size
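Horse-spleen apoferritin (10 uM) was mixed with 50% saturated 1-aminoanthracene in PBS, exposed to compounds for 10 min at room temperature, and read for fluorescence (ex 380 nm, em 535 nm). Competitive displacement was fitted with a four-parameter Hill equation.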
Nrf2 activator: qHTS of Nrf2 Activators | AREc32 ARE-luciferase reporter (MCF7-derived line), luminescence, 24 h | Potency, µM (series often up to 46.1 µM), usual class: activators | 410,000 compounds, 0.31% hits | AID 624171, 2012; further: nearly all actives have a fitted effect of over 65% in size
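Cells of the AREc32 ARE-luciferase line are plated in OPTI-MEM containing 5% FBS and left overnight at 37 deg C. Compounds are pinned in, incubation continues 24 hr, and firefly luciferase signal is then measured.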
IDH1 R132H inh: qHTS for Inhibitors of mutant isocitrate dehydrogenase 1 (IDH1): qHTS. IDH1-R132H enzyme, NADPH consumption, diaphorase/resazurin fluorescence. 390,000 compounds, 0.093% hits. Potency, µM (doses to about 76.6 µM), most hits filed as inhibitors; further: nearly all actives have a fitted effect of over 65% in size
Target sequence (O75874 whole entry R132H, stated change not applied): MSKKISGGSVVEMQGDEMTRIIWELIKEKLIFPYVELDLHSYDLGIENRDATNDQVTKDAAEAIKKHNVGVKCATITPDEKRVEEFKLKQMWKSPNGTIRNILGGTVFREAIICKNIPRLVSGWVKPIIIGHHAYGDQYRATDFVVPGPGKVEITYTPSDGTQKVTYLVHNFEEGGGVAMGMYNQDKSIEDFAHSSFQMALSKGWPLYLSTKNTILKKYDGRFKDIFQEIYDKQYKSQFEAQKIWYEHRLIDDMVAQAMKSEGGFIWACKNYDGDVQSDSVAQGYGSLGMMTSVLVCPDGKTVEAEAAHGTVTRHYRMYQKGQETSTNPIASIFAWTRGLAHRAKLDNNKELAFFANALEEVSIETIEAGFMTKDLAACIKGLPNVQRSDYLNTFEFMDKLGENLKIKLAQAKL
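IDH1-R132H (0.5 ug/mL) preincubated 30 min with compound, then NADPH (0.016 mM) and alpha-KG (2 mM) added; 80 min at RT, pH 7.5. Remaining NADPH coupled via diaphorase/resazurin to fluorescence (540/590 nm); concentration-response curves normalized to no-enzyme control.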
Each line names hits and unclear results; the compound was inactive in the other large screens. Hits are enriched below; roughly 2.3% of the tested compounds scored in any of these assays. Unless noted, the call rests on the fitted dose curve; in most records, active means well fitted curve in the direction sought with a large enough effect; inconclusive means small, poorly fitted or top-dose-only effect, or another doubt; inactive means no such curve, though single readings can be large; an effect the other way counts as inactive or inconclusive.

CC(C)(C)S(=O)(=O)/C(C#N)=N/Nc1ccc(Cl)cc1	Nrf2 block 10.3µM, A549 tox inconclusive, Apoferritin bind inconclusive
COc1cc(C=C2Cc3ccccc3C2=O)cc(OC)c1OC	Nrf2 activator 7.1µM (no result: Giardia kill, Nrf2 block, A549 tox, Apoferritin bind, IDH1 R132H inh)
Cc1ccc(-n2ncc3c(SCc4cccnc4)ncnc32)c(C)c1	Nrf2 block 4.1µM
COc1cc(/C=N/NC(=O)c2cc(-c3ccccc3)sc2N)cc(OC)c1OC	Nrf2 block 16.4µM
CN(C)CC(CCC(CN(C)C)C(=O)c1ccccc1)C(=O)c1ccccc1 (configuration not stated)	Nrf2 block 18µM, A549 tox inconclusive, Nrf2 activator inconclusive
CCCCn1c(SCc2ccc(C(=O)OC)o2)nc2cc(S(N)(=O)=O)ccc21	Nrf2 block 16µM
CN(CCc1ccccc1)C(=O)c1ccc(NC(=O)Cc2ccc(NC(=O)C3CCN(C(=O)CCc4ccccc4)CC3)cc2)cc1	Nrf2 block 9.2µM (no result: Apoferritin bind)
CC(C)CC(=O)Nc1ccc(C(=O)NNC(=S)NC(=O)C2CCCCC2)cc1	Nrf2 block 8.2µM
CC1C(=O)N(Cc2cn(Cc3ccco3)nn2)CCS(=O)(=O)N1Cc1ccc(-c2ccc(F)cc2Cl)cc1 (configuration not stated)	none (no result: Giardia kill, Nrf2 block, A549 tox, Apoferritin bind, IDH1 R132H inh)
O=C(NC(=S)Nc1cccc2cccnc12)c1cccs1	Nrf2 activator 8.9µM
COc1cccc(/C(C)=N/NC(=O)c2cc(-c3cccnc3)nc3ccccc23)c1	Nrf2 block 21µM
CCNS(=O)(=O)c1ccc2c(c1)n(C)c(=O)n2C	none
CCn1nc(C)c(C(=O)Nc2cc(Oc3cc(C)cc(C)c3)cc([N+](=O)[O-])c2)c1C	Nrf2 block 21µM, A549 tox inconclusive, Apoferritin bind inconclusive
CNc1ncnc2c1ncn2[C@@H]1O[C@H](CO)[C@@H](O)[C@@H]1O	none (no result: Giardia kill, Nrf2 block, A549 tox, Nrf2 activator, IDH1 R132H inh)
CC(=O)Nc1cccc(NC(=O)c2cc(-c3cccnc3)nc3ccc(Br)cc23)c1	Nrf2 block 12µM, A549 tox inconclusive, Apoferritin bind inconclusive
CCOC(=O)NCCOc1ccc(Oc2ccccc2)cc1	none (no result: Giardia kill, Nrf2 block, A549 tox, Nrf2 activator, IDH1 R132H inh)
O=C(C(=O)N1CCN(c2ccc(F)cc2)CC1)N1CCCCC1	none
O=C(CSCc1ccc(F)cc1)N1CCN(c2ccccc2)CC1	Nrf2 block inconclusive
CN(C)CCNc1ncnc2ccc(-c3ccc4c(c3)OCO4)cc12	none (no result: Giardia kill, Apoferritin bind, Nrf2 activator, IDH1 R132H inh)
COc1ccccc1CCNC(=O)CCSc1nc(-c2ccco2)cc(C(F)(F)F)n1	Nrf2 block 18µM
Cc1ccc([C@H]2C(C(=O)O)=CC[C@@H](c3cccs3)N2S(=O)(=O)c2ccc(C)cc2)cc1	Giardia kill inconclusive, Nrf2 block 25.9µM, A549 tox inconclusive (no result: Apoferritin bind)
O=C(c1ccc2c(c1)N(Cc1c(F)cccc1Cl)C(=O)c1ccccc1S2)N1CCCC1	Nrf2 block 10µM, A549 tox inconclusive (no result: Giardia kill)
Cn1c(=O)n(C)c2cc(NS(=O)(=O)c3ccc(Cl)cc3)c(NCc3ccccc3)cc21	Nrf2 block inconclusive, Nrf2 activator inconclusive (no result: Giardia kill)
COc1cccc(-c2nc3nc(C)cc(C)n3c2NC2CCCC2)c1	none (no result: Giardia kill, Nrf2 block, A549 tox, Apoferritin bind, IDH1 R132H inh)
O=C(NCC(c1ccco1)S(=O)(=O)c1cccs1)c1c(F)cccc1F (configuration not stated)	none (no result: Giardia kill, Nrf2 block)
CSc1ccc(C2NN=C(c3ccccc3)S2)cc1 (configuration not stated)	Giardia kill inconclusive, Nrf2 block inconclusive, Nrf2 activator 5.01µM (no result: Apoferritin bind)
O=C(NCC(F)(F)F)c1cc2c(c(-c3cccc(-c4ccccc4F)c3)n1)[C@@H](CCO)N(C(=O)CC1CC1)C2	none (no result: Giardia kill, Nrf2 block, A549 tox, Apoferritin bind, IDH1 R132H inh)
CCn1c(SCC(=O)c2[nH]c(C)c(C(C)=O)c2C)nnc1-c1cccs1	Nrf2 block inconclusive
Cc1ccc(S(=O)(=O)N2[C@@H](c3ccc(C(C)(C)C)cc3)C(C(=O)O)=CC[C@H]2c2ccc(C(C)C)cc2)cc1	Nrf2 block 2.91µM, A549 tox inconclusive, IDH1 R132H inh inconclusive (no result: Apoferritin bind)
O=[N+]([O-])c1ccc(/C=N/Nc2ncccc2[N+](=O)[O-])s1	Giardia kill -93.1, Nrf2 block inconclusive, Nrf2 activator inconclusive (no result: Apoferritin bind)
O=C(Nc1ccc(Cl)c(C(F)(F)F)c1)c1ccncc1	none
CC(C)(C)OC(=O)N[C@@H](Cc1ccccc1)c1nnc(SCC(=O)O)o1	none
S=C1NC2=C(CCC/C2=C\c2ccccc2)C(c2ccccc2)N1 (configuration not stated)	none

Assay outcomes as filed in PubChem BioAssay.
